“And” between values parts separate entries of the source, which are not always exact repeats. Equal entries are not always repeated. Records with an inconclusive call do not appear. Values without a mark were called inactive. The source made the active and inactive calls. The call rests on the fitted dose curve; in most records, active means well fitted inhibition curve with a large enough effect in the signal ratio in the repeat runs; inconclusive means weak or mixed curves, or effect the other way; inactive means flat fitted curve, though single readings scatter; the % refers to the signal ratio.
Experiment: qHTS assay for small molecule disruptors of the mitochondrial membrane potential (AID 720635)
Conditions: HepG2 mitochondrial membrane potential, Mito-MPS dye ratio; series mostly up to 83.2 µM; ratio activity, negative = MMP loss: at the top concentration
Text: U.S. Tox21 Program National Center for Advancing Translational Sciences [NCATS] NIH Chemical Genomics Center [NCGC] U.S. Environmental Protection Agency [EPA] National Institutes of Environmental Health Sciences [NIEHS] National Toxicology Program [NTP] U.S. Food and Drug Administration [FDA] Tox21 Assay Overview: Mitochondrial membrane potential (MMP), one of the parameters for mitochondrial function, is generated by mitochondrial electron transport chain that creates an electrochemical gradient by a series of redox reactions. This gradient drives the synthesis of ATP, a crucial molecule for various cellular processes. Measuring MMP in living cells is commonly used to assess the effect of chemicals on mitochondrial function. […] The dye accumulates in the mitochondria of healthy cells as aggregates, with red fluorescence. The mitochondrial potential collapses and the dye can no longer accumulate in the mitochondria and remains in the cytoplasm in monomers, with green fluorescence.
Tox21 Assay Protocol Summary: 2,000 HepG2 cells in 5 uL/well were dispensed into black, clear-bottom 1536-well plates using a Multidrop Combi (Thermo Scientific) dispenser. The assay plates were incubated overnight at 37C to allow cells to attach to the wells, followed by the transfer of 23 nL compound or DMSO vehicle by a pin tool (Kalypsys). The plates were incubated for 1 hr at 37C and 5% CO2, followed by the addition of 5 uL of 2X Mito-MPS dye (BD Biosciences) into each well using Flying Reagent Dispenser (Aurora Discovery) and then following 30 min incubation at 37C. Fluorescence intensity (490nm excitation and 535nm emission for monomers; and 540nm excitation and 590nm emissions for aggregates) was measured using an Envision plate reader.
On the % scale 0 is the no-effect control and ±100 the full control effect; potency means the concentration at half of the fitted maximal effect.

Row | Structure (SMILES) | ratio activity, negative = MMP loss | Potency
1 | CC(=O)OCC(=O)[C@H]1CC[C@H]2[C@@H]3CC[C@H]4C[C@H](O)CC[C@]4(C)[C@H]3C(=O)C[C@]12C | 12.2% [at 39.1 µM] | 
2 | CC(=O)[C@@]1(O)CC[C@H]2[C@@H]3CCC4=CC(=O)CC[C@]4(C)C3(F)[C@@H](O)C[C@@]21C (stereo not given in full) | 8.57% | 
3 | NCC(O)c1cccc(O)c1 (stereo not given) | 13.1% | 
4 | COC(=O)[C@H]1[C@@H](OC(=O)c2ccccc2)C[C@@H]2CC[C@H]1N2C | -14.9% | 
5 | CCOC(=O)C(O)(c1ccc(Cl)cc1)c1ccc(Cl)cc1 |  | 4.37 µM (active) and 24.3 µM (active)
6 | CC(C)(C)c1ccc(O)cc1 |  | 55.8 µM (active) and 43.3 µM (active)
7 | C=CC[C@]1(O)CC[C@H]2[C@@H]3CCC4=CCCC[C@@H]4[C@H]3CC[C@@]21C |  | 9.44 µM (active)
8 | C=CCC1(C(C)CCC)C(=O)N=C(S)NC1=O (stereo not given) | -22.3% | 
9 | C[N+]1([O-])[C@@H]2CC[C@H]1CC(OC(=O)C(CO)c1ccccc1)C2 (stereo not given in full) |  | inactive
10 | C=CCC1([C@@H](C)CCC)C(=O)NC(=O)NC1=O | -7.51% | 
11 | COC(=O)[C@@H]1[C@H]2CC[C@@H](C[C@H]1OC(=O)c1ccccc1)N2C | -10.8% | 
12 | NC1=NC(=O)N2CC12 (stereo not given) | -4.4% | 
13 | CC1(C)[C@H](C=C(Cl)Cl)[C@H]1C(=O)OCc1c(F)c(F)cc(F)c1F |  | 22.1 µM (active)
14 | CN[C@]1(c2ccccc2Cl)CCCCC1=O | 24% | 
15 | CC(=O)O[C@H]1CC[C@H]2[C@@H]3CCC4=CC(=O)CCC4=C3C=C[C@]12C | -24% | 
16 | CCC1(CC)C(=O)NC(=O)N(C)C1=O | 19.9% | 
17 | O=C(O)/C=C/C(=O)O |  | inactive
18 | CCNCC(O)c1cccc(O)c1 (stereo not given) | -7.97% [at 39.1 µM] | 
19 | COc1ccc2c(c1)C13CCCC[C@@H]1C(C2)N(C)CC3 (stereo not given in full) | 17.6% | 
20 | CNC(=O)Oc1ccccc1C(=O)Nc1ccccc1 |  | 5.96 µM (active)

Row | Structure (SMILES) | ratio activity, negative = MMP loss | Potency
21 | Cc1nnc2n1-c1ccc(Cl)cc1C(c1ccccc1Cl)=NC2 | -3.82% | 
22 | Cc1ccc(N(SC(F)(Cl)Cl)S(=O)(=O)N(C)C)cc1 |  | 17.2 µM (active)
23 | O=C1Nc2ccc(Cl)cc2C(c2ccccc2Cl)=NC1O (stereo not given) | -14.7% | 
24 | O=C1C[C@@H]2OCC=C3CN4CC[C@]56c7ccccc7N1[C@H]5[C@H]2[C@H]3C[C@H]46 (tested in a mixture with another compound) |  | inactive
25 | CC(=O)OO | -14.4% | 
26 | COC([CH2][Hg])CNC(=O)c1ccccc1OCC(=O)O (stereo not given) | -24.4% | 
27 | CC1COC(Cn2cncn2)(c2ccc(Oc3ccc(Cl)cc3)cc2Cl)O1 (stereo not given) |  | 61.1 µM (active)
28 | c1csc(C2(N3CCCCC3)CCCCC2)c1 | -7.41% | 
29 | ClC1=C(Cl)[C@]2(Cl)[C@@H]3[C@@H](Cl)[C@H]4O[C@H]4[C@@H]3C1(Cl)C2(Cl)Cl |  | 27.3 µM (active)
30 | Clc1ccc2c(c1)C(c1ccccc1)=NCc1nncn1-2 | 12.4% | 
31 | OCC(c1ccc(Cl)cc1)c1ccc(Cl)cc1 |  | 27.3 µM (active)
32 | CC(C)=CCN1CC[C@]2(C)c3cc(O)ccc3C[C@H]1[C@H]2C | 10.2% | 
33 | Oc1c(Cl)cc(Cl)cc1Cl |  | 17 µM (active) and 48.6 µM (active)
34 | CCC(=O)O[C@@](Cc1ccccc1)(c1ccccc1)[C@@H](C)CN(C)C | 23.6% [at 39.1 µM] | 
35 | N#CC1(N2CCCCC2)CCCCC1 | 12% | 
36 | CCOc1ccc2c3c1O[C@H]1[C@@H](O)C=C[C@H]4[C@@H](C2)N(C)CC[C@@]341 | -28.3% | 
37 | O=C1CCCCC1CN1CCCCC1 (stereo not given) | -13.5% | 
38 | CN1[C@H]2CC[C@@H]1[C@@H](C(=O)O)[C@@H](OC(=O)c1ccccc1)C2 |  | inactive
39 | C[C@@H](N)C(=O)c1ccccc1 | 16.5% [at 95.3 µM] | 
40 | C[C@]12CC[C@H](O)C[C@H]1CC[C@@H]1[C@@H]2CC[C@]2(C)[C@@H](c3ccc(=O)oc3)C[C@H]3O[C@]132 |  | 2.66 µM (active)
